HTR5A ag ctr: counter-screen for OPRM1-OPRD1 agonists: human HTR5A agonism | P47898 | HTR5A agonist assay, luminescence, cell-based | activation, % at 9.3 µM | actives 0.61% (n = 340,000); in the data active = activation mostly above about 9.5%, no sharp cut-off; inactive = mostly below about 7.6%
OPRM1-OPRD1 inv: mu-delta opioid heterodimer inverse agonism | inhibition, % at 9.3 µM | cell-based MOR-DOR heterodimer luminescence | actives 0.21% (n = 340,000) | P35372+P41143; in the data active = inhibition above about 22%, passing the limit was not always enough
HTR5A inv ag: inverse agonist of human HTR5A in OPRM1-OPRD1 counter-screen | P47898 | HTR5A cell line, luminescence, inverse agonism | inhibition, % at 9.3 µM | actives 0.083% (n = 340,000) | AID 504634; in the data active = inhibition mostly above about 23%, no sharp cut-off; inactive = mostly below about 18%
MOR-DOR ag-1: OPRM1-OPRD1 heterodimerization agonism | activation, % at 9.3 µM | P35372+P41143 | cells, luminescence | actives 0.3% (n = 340,000)
MOR-DOR ag-2: counter-screen for HTR5A agonists: OPRM1-OPRD1 heterodimerization agonism | activation, % at 9.3 µM | shares compounds with HTR5A ag ctr | AID 504913 | U2OS counter-screen cells, complementation luminescence, 3 h | actives 13% (n = 800)
HTR5A ag confirm: confirmation of human HTR5A agonists. activation, % at 9.3 µM. AID 504915. HTR5A agonist cell assay, luminescence. shares compounds with HTR5A ag ctr. actives 17% (n = 800); in the data active = activation above about 17%
Large screens that a line does not name were inactive (follow-up assays come after a bar, where shown); ! = not confirmed by another sample. Sampled rows, rich in hits. Any-hit rate of the full collection: about 1.1%. Cut-off read from the data, not from the text of the source, unless noted: active = activation above about 18%; inactive = the rest.

Cc1cc(C(=O)NNC(=O)c2ccc(C)s2)c(C)o1	none
O=C(O)c1ccc(NS(=O)(=O)c2cc(Cl)ccc2Cl)cc1	HTR5A ag ctr 15.9 | MOR-DOR ag-2 inactive | HTR5A ag confirm inactive
O=S(=O)(NCc1ccc(F)cc1)c1cccc(S(=O)(=O)N2CCOCC2)c1	HTR5A ag ctr 20 | MOR-DOR ag-2 inactive | HTR5A ag confirm inactive
CCOC(=O)/C(C#N)=C/Nc1ccccc1OC	HTR5A ag ctr 16.7 | MOR-DOR ag-2 inactive | HTR5A ag confirm inactive
COc1ccc(NC(=O)CC2C(=O)N(c3ccc(Cl)cc3)C(=S)N2NC(=O)c2cccc(F)c2)cc1 (stereo not drawn)	none
Cc1cc(C(C)(C)C)c(O)c(C)c1CC1=NCCN1	HTR5A ag ctr 84 | MOR-DOR ag-2 inactive | HTR5A ag confirm 86
CCN(CC)S(=O)(=O)c1cc(NC(=O)CN2CCN(c3ccccn3)CC2)ccc1C	none
O=C(COc1ncnc2ccccc12)Nc1cc([N+](=O)[O-])ccc1F	HTR5A ag ctr 19 | MOR-DOR ag-2 inactive | HTR5A ag confirm inactive
Cc1ccc(N(C(=O)Cc2cccs2)C(C(=O)NC2CCCCC2)c2ccccn2)cc1C (stereo not drawn)	HTR5A ag ctr 15 | MOR-DOR ag-2 30 | HTR5A ag confirm 19
CN1C[C@H](C(=O)N[C@]2(C)O[C@@]3(O)[C@@H]4CCCN4C(=O)[C@H](Cc4ccccc4)N3C2=O)CC2c3cccc4[nH]cc(c34)C[C@H]21 (stereo partly drawn)	HTR5A ag ctr 45 | MOR-DOR ag-2 inactive | HTR5A ag confirm 48!
NC(=O)c1ccc(NC(=O)COC(=O)CCSc2ccccc2)cc1	HTR5A ag ctr 15 | MOR-DOR ag-2 inactive | HTR5A ag confirm inactive
O=C(C1=COCCO1)N1CCN(c2nc3ccc([N+](=O)[O-])cc3s2)CC1	HTR5A ag ctr 16 | MOR-DOR ag-2 83 | HTR5A ag confirm inactive
CC(OC(=O)c1ccccn1)C(=O)Nc1ccc(C(F)(F)F)cc1 (stereo not drawn)	none
COc1cccc(S(=O)(=O)NCc2ccc(C(=O)Nc3cccc(Cl)c3)cc2)c1	HTR5A ag ctr 18.6 | MOR-DOR ag-2 inactive | HTR5A ag confirm inactive
CCOC(=O)C1CCCN(C(=O)c2ccccc2NS(=O)(=O)c2ccc(F)cc2)C1 (stereo not drawn)	none
Oc1ccc(CNc2ccc(F)cc2)c2cccnc12	HTR5A ag ctr 23 | MOR-DOR ag-2 inactive | HTR5A ag confirm inactive
CC1CCCC(C)N1C(=O)COC(=O)C12CC3CC(CC(Cl)(C3)C1)C2 (stereo not drawn)	none
C=C1CCc2c([nH]c3ccc(OCC(C)C)cc23)C1=O	HTR5A ag ctr 22 | MOR-DOR ag-2 inactive | HTR5A ag confirm inactive
CCOC(=O)C1=CN(Cc2cccc(-c3ccc(Cl)nc3)c2)S(=O)(=O)N(C)C1C (stereo not drawn)	none
NS(=O)(=O)Oc1ccccc1	none
CC(C)N1CCSC1=S	none
Cc1cccc(NC(=O)N2CCC(NC(=O)C3CCCCC3)CC2)c1	HTR5A ag ctr 17 | MOR-DOR ag-2 inactive | HTR5A ag confirm inactive
CCN(c1ccccc1)S(=O)(=O)c1ccc(Oc2ccc(C(C)=O)cc2OC)nc1	none
CCOc1ccccc1N1CCN(C(=O)c2cc3c(s2)CCC3)CC1	none
N=C1S/C(=C\c2ccc(O)cc2)C(=O)N1c1ccc(F)cc1	HTR5A ag ctr 15 | MOR-DOR ag-2 inactive | HTR5A ag confirm inactive
O=C(CCCN1C(=O)c2ccccc2C1=O)NCCc1ccc(OC(F)F)cc1	none
O=C(N/N=C/c1cn(Cc2cccc(F)c2)c2ccccc12)c1cc(O)cc(O)c1	HTR5A ag ctr 17.4 | MOR-DOR ag-2 283.7 | HTR5A ag confirm inactive
CC(C)(C)OC(=O)C[C@@H]1C/C=C\C[C@@H](CC(=O)N[C@H](CO)Cc2ccccc2)C(=O)N2CCC[C@H]2COC1=O	none
CCN1CCc2c(sc(NC(=O)C3COc4ccccc4O3)c2C(N)=O)C1 (stereo not drawn)	HTR5A ag ctr 14.8 | MOR-DOR ag-2 inactive | HTR5A ag confirm inactive
Cc1ccc(S(=O)(=O)Nc2ccc(-n3c(C)nc4ccccc4c3=O)cc2)cc1	none
O=C(CSc1n[nH]c(=O)n1C1CC1)Nc1ccc(F)c([N+](=O)[O-])c1	HTR5A ag ctr 14 | MOR-DOR ag-2 51 | HTR5A ag confirm inactive
NC(=O)c1ccc(NC(=O)COC(=O)c2c[nH]c3ccccc23)cc1	HTR5A ag ctr 18 | MOR-DOR ag-2 inactive | HTR5A ag confirm inactive
COc1ccc(NC(=O)Nc2cccc3c2O[C@H](CN(C)S(=O)(=O)c2ccc(OC)cc2)[C@@H](C)CN([C@H](C)CO)C3=O)cc1	none
CCc1ccc(CCC(=O)Nc2ncc(Cc3ccccc3Cl)s2)o1	HTR5A ag ctr 16.9 | MOR-DOR ag-2 21.6 | HTR5A ag confirm inactive
COc1cc([N+](=O)[O-])cc(/C=N/NC(=O)c2ccc(NC(=O)c3ccc(C)cc3)cc2)c1O	none
Cc1cccc(OCc2n(CC(=O)OC3CC(C)CCC3C(C)C)c3ccccc3[n+]2C)c1 (stereo not drawn)	HTR5A ag ctr 17 | MOR-DOR ag-2 inactive | HTR5A ag confirm inactive
CCCCCC(C)NC(=S)NC(=O)c1cc(S(=O)(=O)N2CCOCC2)ccc1C (stereo not drawn)	HTR5A ag ctr 15 | MOR-DOR ag-2 inactive | HTR5A ag confirm inactive
N#Cc1c(N)nc(SCC(=O)C23CC4CC(CC(C4)C2)C3)c(C#N)c1-c1ccc(Cl)cc1	none
Cc1ccc(S(=O)(=O)N2CCCOC2CNC(=O)C(=O)NCCc2c[nH]c3ccccc23)cc1 (stereo not drawn)	HTR5A ag ctr 30 | MOR-DOR ag-2 inactive | HTR5A ag confirm 26
COc1cc(SC)ccc1C(=O)Nc1cccc(S(=O)(=O)NC2=NCCC2)c1	none
CC(C)Oc1ccc(C(=O)Nc2ccc(N3CCCC3)cc2)cc1	HTR5A ag ctr 17 | MOR-DOR ag-2 inactive | HTR5A ag confirm inactive
CCCCOc1ccc(C(=O)N/C(=C\c2cccc([N+](=O)[O-])c2)C(=O)OC(C)C)cc1	HTR5A ag ctr 16.1 | MOR-DOR ag-2 inactive | HTR5A ag confirm inactive
C/C(=N/NC(=O)CNc1ccc(C)cc1)c1ccc(Br)s1	HTR5A ag ctr 24 | MOR-DOR ag-2 inactive | HTR5A ag confirm 38
COC(=O)[C@]1(Cc2ccccc2)N[C@H](CN(C)C(=O)c2ccc(F)cc2)[C@@H]2C(=O)N(Cc3ccccc3)C(=O)[C@@H]21	none
O=C(NCCCNC(=O)c1ccco1)c1cccc(F)c1	none
CC1CN(C(=O)COC(=O)c2ccc3ncsc3c2)CC(C)O1 (stereo not drawn)	none
O=C(NCCc1c[nH]c2ccccc12)C(=O)NCC1OCCN1S(=O)(=O)c1ccccc1 (stereo not drawn)	HTR5A ag ctr 36 | MOR-DOR ag-2 inactive | HTR5A ag confirm 57
Cc1cccc2sc(NNC(=O)c3ccc(S(=O)(=O)N4CCCC(C)C4)cc3)nc12 (stereo not drawn)	HTR5A ag ctr 17 | MOR-DOR ag-2 inactive | HTR5A ag confirm inactive
CCOc1ccc2nc(NC(=O)Nc3ccccc3)sc2c1	HTR5A ag ctr 20 | MOR-DOR ag-2 inactive | HTR5A ag confirm inactive
CCc1c(C)nc2ncnn2c1N1CCCC(C(=O)NCc2ccc3c(c2)OCO3)C1 (stereo not drawn)	none
Cc1ccc(-n2c(O)c(C=NC3CCS(=O)(=O)C3)c3ccccc3c2=O)cc1C (stereo not drawn)	HTR5A ag ctr 15 | MOR-DOR ag-2 inactive | HTR5A ag confirm inactive
Cc1cc(O)c(/C=N/Nc2cccc(Cl)c2)c(=O)o1	none
CC1(c2ccc(OC(F)F)cc2)NC(=O)N(CC(=O)Nc2cccc(F)c2)C1=O (stereo not drawn)	none

Compound activity from PubChem BioAssay.
